# Values joined by “and” are separate entries in the source; they are usually repeats but may differ in a detail not shown here. Identical values can stand only once.
# System: Proto-oncogene tyrosine-protein kinase receptor Ret (Homo sapiens), P07949 [V804L]
# Conditions: at 0.1 µM
# Sequence of Proto-oncogene tyrosine-protein kinase receptor Ret (Homo sapiens), P07949 [V804L] (P07949 whole entry V804L): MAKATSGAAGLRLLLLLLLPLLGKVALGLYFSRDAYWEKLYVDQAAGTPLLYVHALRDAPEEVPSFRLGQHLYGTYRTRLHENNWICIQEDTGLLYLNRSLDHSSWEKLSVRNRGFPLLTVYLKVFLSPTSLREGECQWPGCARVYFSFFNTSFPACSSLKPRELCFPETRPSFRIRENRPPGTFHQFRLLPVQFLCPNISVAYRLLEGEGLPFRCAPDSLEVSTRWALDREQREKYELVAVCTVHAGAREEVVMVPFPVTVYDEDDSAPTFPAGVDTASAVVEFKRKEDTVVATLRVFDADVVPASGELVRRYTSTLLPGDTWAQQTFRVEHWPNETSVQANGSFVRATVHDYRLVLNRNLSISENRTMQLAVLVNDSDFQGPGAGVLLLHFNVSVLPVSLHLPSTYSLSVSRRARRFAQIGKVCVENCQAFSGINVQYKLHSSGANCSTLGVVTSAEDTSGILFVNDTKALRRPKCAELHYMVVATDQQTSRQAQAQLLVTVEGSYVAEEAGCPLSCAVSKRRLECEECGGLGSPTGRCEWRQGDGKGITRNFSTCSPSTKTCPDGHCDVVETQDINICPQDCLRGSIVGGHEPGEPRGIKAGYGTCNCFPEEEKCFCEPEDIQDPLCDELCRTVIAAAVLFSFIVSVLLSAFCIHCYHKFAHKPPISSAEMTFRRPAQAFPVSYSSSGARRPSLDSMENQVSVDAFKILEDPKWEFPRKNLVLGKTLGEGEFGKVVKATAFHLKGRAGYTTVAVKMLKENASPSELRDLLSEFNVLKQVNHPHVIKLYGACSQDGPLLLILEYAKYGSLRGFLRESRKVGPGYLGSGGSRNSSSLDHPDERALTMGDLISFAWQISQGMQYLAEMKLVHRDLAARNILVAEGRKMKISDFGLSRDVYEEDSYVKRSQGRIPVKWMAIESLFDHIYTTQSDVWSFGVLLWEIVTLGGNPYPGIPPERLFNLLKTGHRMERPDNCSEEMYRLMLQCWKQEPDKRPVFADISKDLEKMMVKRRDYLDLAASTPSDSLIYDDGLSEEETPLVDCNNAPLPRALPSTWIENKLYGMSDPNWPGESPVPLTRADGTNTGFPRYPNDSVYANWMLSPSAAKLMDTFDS
row,SMILES,inhibition
1,Cc1nnc(-c2cccc(-c3ccc(C(=O)NCC4CC4)cc3)c2)o1,4.63%
2,N#Cc1ccc2c(-c3ccnc(NC4CC4)n3)c(-c3ccc(F)cc3)nn2c1,3.66%
3,O=C(O[C@H]1CN[C@H](C#Cc2cc3ncnc(Nc4ccc(OCc5cccc(F)c5)c(Cl)c4)c3s2)C1)N1CCOCC1,2.92%
4,COc1c(C(N)=O)cc(-c2ccc(Cl)cc2)cc1-c1ccc(S(N)(=O)=O)cc1,6.61%
5,Cc1ccc(-c2cc3c(NC(=O)C4CC4)ncnc3o2)cc1,6.9%
6,COc1cccc(Nc2nccc(-c3cnn4ncccc34)n2)c1,3.16%
7,NS(=O)(=O)c1cccc(N/C=C2\C(=O)Nc3ccccc32)c1,11%
8,c1ccc(-c2n[nH]cc2-c2ccnc(-c3ccc(OCCn4ccnc4)cc3)c2)nc1,2.75%
9,CS(=O)(=O)Nc1ccc(-c2ccc3c(NC(=O)C4CC4)n[nH]c3c2)cc1,4.24%
10,CCOc1ccc2c(-c3ccnc(Nc4cc(OC)cc(C(F)(F)F)c4)n3)cnn2n1,1.94%
11,COC(=O)Nc1nc2cc(Oc3ccc(NC(=O)Nc4ccccc4)cc3)ccc2[nH]1,8.3%
12,CCS(=O)(=O)c1ccc(OC)c(Nc2ncc(-c3cccc(F)c3)o2)c1,7.78%
13,CC(C)c1ccc(-c2cc(-c3c[nH]nc3-c3ccccn3)ccn2)cc1,3.27%
14,CN1CCN(Cc2ccc(-c3cc4ncnc(Nc5ccc(OCc6cccc(F)c6)c(Cl)c5)c4s3)o2)CC1,3.67% and 4.61%
15,NS(=O)(=O)c1ccc(N/N=C2\C(=O)Nc3cccc(CCc4ccncc4)c32)cc1,38.5%
16,Cc1cc(O)cc(C)c1/C=C/c1cncc(C(N)=O)c1,0.84%

row,SMILES,inhibition
1,O=C1Nc2ccccc2/C1=C1\CCc2cc(O)ccc21,36.1%
2,Nc1nccc(-c2c(-c3ccc(F)cc3)ncn2C2CCNCC2)n1,0.39% and 2.71%
3,COc1cc(N2CCN(C(C)C)CC2)ccc1Nc1nc(Nc2cccc(F)c2C(=O)O)c2cc[nH]c2n1,3.85%
4,CN(c1ccc(NC(=O)NCCN2CCOCC2)cc1)c1ccnc(Nc2ccc(CS(C)(=O)=O)cc2)n1,13.2%
5,N#Cc1cccc(Nc2ncc(-c3ccccc3)o2)c1,0.71%
6,O=C(O[C@H]1CN[C@H](C#Cc2cc3ncnc(Nc4ccc5c(cnn5Cc5ccccc5)c4)c3s2)C1)N1CCOCC1,2.83%
7,CNC(=O)c1sc(-n2cnc3cc(OC)c(OC)cc32)cc1OCc1ccccc1C(F)(F)F,6.14%
8,c1cnn2ncc(-c3ccnc(NCCCN4CCOCC4)n3)c2c1,2.98%
9,COc1ccccc1-c1cc(/C=C2\C(=O)Nc3ncc(Br)cc32)cc(Br)c1O,9.25%
10,CS(=O)(=O)CCNCc1ccc(-c2ccc3ncnc(Nc4ccc(OCc5ccccc5)cc4)c3c2)o1,3.01%
11,Fc1ccc(Nc2nccc(-c3c(-c4ccc(C(F)(F)F)cc4)nn4ncccc34)n2)cc1F,1.24%
12,NC(=O)c1ccc2c(-c3ccnc(NCCCO)n3)c(-c3ccc(F)cc3)nn2c1,1.73%
13,COC(=O)Nc1nc2ccc(Oc3ccc(NC(=O)Nc4cc(C(F)(F)F)ccc4F)cc3)cc2s1,67.3%
14,CS(=O)(=O)CCNCc1ccoc1-c1ccc2ncnc(Nc3ccc(OCc4ccccc4)cc3)c2c1,8.41%
15,COc1cccc(-n2ncc3c(N/N=C/c4ccc(C(=O)NCCN(C)C)cc4)ncnc32)c1,12.7%

# System: Proto-oncogene tyrosine-protein kinase receptor Ret (Homo sapiens), P07949 [V804L]
# Conditions: at 1 µM
row,SMILES,inhibition
1,Cc1nnc(-c2cccc(-c3ccc(C(=O)NCC4CC4)cc3)c2)o1,16.7%
2,N#Cc1ccc2c(-c3ccnc(NC4CC4)n3)c(-c3ccc(F)cc3)nn2c1,2.65%
3,O=C(O[C@H]1CN[C@H](C#Cc2cc3ncnc(Nc4ccc(OCc5cccc(F)c5)c(Cl)c4)c3s2)C1)N1CCOCC1,6.95%
4,COc1c(C(N)=O)cc(-c2ccc(Cl)cc2)cc1-c1ccc(S(N)(=O)=O)cc1,9.45%
5,Cc1ccc(-c2cc3c(NC(=O)C4CC4)ncnc3o2)cc1,13.6%
6,COc1cccc(Nc2nccc(-c3cnn4ncccc34)n2)c1,22.6%
7,NS(=O)(=O)c1cccc(N/C=C2\C(=O)Nc3ccccc32)c1,48.6%
8,c1ccc(-c2n[nH]cc2-c2ccnc(-c3ccc(OCCn4ccnc4)cc3)c2)nc1,13.2%
9,CS(=O)(=O)Nc1ccc(-c2ccc3c(NC(=O)C4CC4)n[nH]c3c2)cc1,8.77%
10,CCOc1ccc2c(-c3ccnc(Nc4cc(OC)cc(C(F)(F)F)c4)n3)cnn2n1,5.01%
11,COC(=O)Nc1nc2cc(Oc3ccc(NC(=O)Nc4ccccc4)cc3)ccc2[nH]1,13.8%
12,CCS(=O)(=O)c1ccc(OC)c(Nc2ncc(-c3cccc(F)c3)o2)c1,33.8%
13,CC(C)c1ccc(-c2cc(-c3c[nH]nc3-c3ccccn3)ccn2)cc1,2.58%
14,CN1CCN(Cc2ccc(-c3cc4ncnc(Nc5ccc(OCc6cccc(F)c6)c(Cl)c5)c4s3)o2)CC1,5.81% and 10.9%
15,NS(=O)(=O)c1ccc(N/N=C2\C(=O)Nc3cccc(CCc4ccncc4)c32)cc1,43.6%
16,Cc1cc(O)cc(C)c1/C=C/c1cncc(C(N)=O)c1,4.4%

row,SMILES,inhibition
1,O=C1Nc2ccccc2/C1=C1\CCc2cc(O)ccc21,73.6%
2,Nc1nccc(-c2c(-c3ccc(F)cc3)ncn2C2CCNCC2)n1,9.24% and 2.58%
3,COc1cc(N2CCN(C(C)C)CC2)ccc1Nc1nc(Nc2cccc(F)c2C(=O)O)c2cc[nH]c2n1,12.1%
4,CN(c1ccc(NC(=O)NCCN2CCOCC2)cc1)c1ccnc(Nc2ccc(CS(C)(=O)=O)cc2)n1,48.9%
5,N#Cc1cccc(Nc2ncc(-c3ccccc3)o2)c1,14.4%
6,O=C(O[C@H]1CN[C@H](C#Cc2cc3ncnc(Nc4ccc5c(cnn5Cc5ccccc5)c4)c3s2)C1)N1CCOCC1,4.7%
7,CNC(=O)c1sc(-n2cnc3cc(OC)c(OC)cc32)cc1OCc1ccccc1C(F)(F)F,11.4%
8,c1cnn2ncc(-c3ccnc(NCCCN4CCOCC4)n3)c2c1,2.2%
9,COc1ccccc1-c1cc(/C=C2\C(=O)Nc3ncc(Br)cc32)cc(Br)c1O,12%
10,CS(=O)(=O)CCNCc1ccc(-c2ccc3ncnc(Nc4ccc(OCc5ccccc5)cc4)c3c2)o1,11.9%
11,Fc1ccc(Nc2nccc(-c3c(-c4ccc(C(F)(F)F)cc4)nn4ncccc34)n2)cc1F,-1.13%
12,NC(=O)c1ccc2c(-c3ccnc(NCCCO)n3)c(-c3ccc(F)cc3)nn2c1,4.71%
13,COC(=O)Nc1nc2ccc(Oc3ccc(NC(=O)Nc4cc(C(F)(F)F)ccc4F)cc3)cc2s1,84.6%
14,CS(=O)(=O)CCNCc1ccoc1-c1ccc2ncnc(Nc3ccc(OCc4ccccc4)cc3)c2c1,9.53%
15,COc1cccc(-n2ncc3c(N/N=C/c4ccc(C(=O)NCCN(C)C)cc4)ncnc32)c1,50.4%
